Source: PubChem BioAssay (NCATS)
Inconclusive results are not listed. Where a call stands in place of a potency, no number is given. Active and inactive are the calls of the source. The call rests on the fitted dose curve; in most records, active means well fitted inhibition curve with a large enough effect; inconclusive means small, poorly fitted or top-dose-only effect; inactive means flat fitted curve, though single readings scatter.
Potency means the concentration at half of the fitted maximal effect.

Each compound was assayed against Luciferin 4-monooxygenase (Photinus pyralis) (UniProt P08659) (assay: Biochemical firefly luciferase enzyme assay for NPC (AID 624030; further: nearly all actives have a fitted effect of over 70% in size)). Settings: purified P. pyralis luciferase, luminescence, 5 min; series mostly up to 58.6 µM.
Luciferin 4-monooxygenase (Photinus pyralis), sequence (P08659 whole entry, looked up): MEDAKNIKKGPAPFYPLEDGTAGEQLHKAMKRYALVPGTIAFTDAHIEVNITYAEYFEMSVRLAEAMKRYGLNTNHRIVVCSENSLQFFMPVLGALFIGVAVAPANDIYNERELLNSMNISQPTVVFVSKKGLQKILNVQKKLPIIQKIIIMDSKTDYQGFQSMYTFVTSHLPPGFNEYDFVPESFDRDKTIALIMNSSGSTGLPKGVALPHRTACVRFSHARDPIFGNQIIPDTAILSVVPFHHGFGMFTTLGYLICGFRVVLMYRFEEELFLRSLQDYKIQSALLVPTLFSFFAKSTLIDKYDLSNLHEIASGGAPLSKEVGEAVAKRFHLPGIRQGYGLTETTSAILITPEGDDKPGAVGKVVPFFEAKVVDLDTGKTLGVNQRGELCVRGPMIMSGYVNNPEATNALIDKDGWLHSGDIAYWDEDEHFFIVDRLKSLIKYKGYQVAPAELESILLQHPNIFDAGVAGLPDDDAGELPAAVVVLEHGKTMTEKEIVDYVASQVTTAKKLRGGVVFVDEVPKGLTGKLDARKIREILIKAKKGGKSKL
From the text: Charcot-Marie-Tooth-Association [CMTA] National Center for Advancing Translational Sciences [NCATS] Charcot-Marie-Tooth (CMT) disease was first characterized by Jean-Martin Charcot and Pierre Marie in France and, independently, by Howard Henry Tooth in England in 1886. CMT is one of the most common inherited neurological diseases, affecting approximately 1 in 2,500 Americans. […] The most prevalent type of CMT is known as CMT1A and caused by a duplication of the PMP22 gene which leads to over-expression of this protein. PMP22 is a glycosylated intrinsic membrane protein accounting for 2-5% of the myelin protein content, and its over-expression results in demyelination and subsequently axonal loss. A pair of cellular transcription-based assays was developed in the S16 rat Schwann cell lines (Hai, M., et al., 2002) stably transfected with orthogonal reporters - firefly luciferase (Fluc) and beta-lactamase (beta-Lac) - whose expression is driven by an intronic regulatory element of the PMP22 gene (Jones, E.A., et al., 2011) to recapitulate endogenous expression of PMP22. A comprehensive library of approved drugs, the NCGC Pharmaceutical Collection (Huang, R., et al., 2011), was screened in the cross-validating platform of the orthogonal reporter assays to identify drug modulators inhibitory towards PMP22 expression. A set of counter-screens was devised to address non-specific activity of the library. An ATP-dependent CellTiter-Glo assay (developed by Promega Corp) was utilized to control cell viability. In addition, biochemical Fluc enzyme assay was performed to assess direct inhibition of the Fluc enzymatic activity. References Hai, M., Muja, N., DeVries, G.H., Quarles, R.H. and Patel, P.I. Comparative analysis of Schwann cell lines as model systems for myelin gene transcription studies. J Neurosci Res, 2002. 69(4): pp 497-508 Huang, R., Southall, N., Wang, Y., Yasgar A., Shinn P., Jadhav, A. , Nguyen, D.-T. and Austin, C.P., The NCGC pharmaceutical collection: a comprehensive resource of clinically approved drugs enabling repurposing and chemical genomics. Sci Transl Med, 2011. 3(80): p. 80ps16.
Compounds were transferred to the plates in 23nl, and one microliter/well luciferase enzyme-buffer solution (10 nM P. pyralis luciferase and 50 mM Tris Acetate final concentrations) was dispensed yielding a final reaction volume of […]. Luciferase luminescence was measured by a ViewLux plate reader within 5 minutes of enzyme-buffer addition. The % activity was determined by normalizing to the average readings of PTC124 (a positive control) relative to DMSO (0% Activity). The concentration-effect curves were then classified based on curve quality (r2), response magnitude and degree of measured activity.
In the case of `CCCC(=O)N1CCCN(c2nc(N)c3cc(OC)c(OC)cc3n2)CC1`, the Potency is reported as “inactive”.
In the case of `O=C(OCCO)c1ccccc1O`, the Potency is reported as “inactive”.
For `Cc1c(O)cc2c(c1C)O[C@](C)(CCC[C@H](C)CCC[C@H](C)CCCC(C)C)CC2`, the Potency was “inactive”.
`CCCCCCCCCCCCCCCC(=O)OC/C=C(C)/C=C/C=C(C)/C=C/C1=C(C)CCCC1(C)C` was tested, and the Potency was “inactive”.
In the case of `CCCCCCCCCCCCCCCC(=O)OC[C@@H](COP(=O)([O-])OCC[N+](C)(C)C)OC(=O)CCCCCCCCCCCCCCC`, the Potency is reported as “inactive”.
In the case of `NCCCNCCCCNC(=O)C(O)NC(=O)CCCCCCN=C(N)N` (stereo not given), the Potency is reported as “inactive”.
In the case of `COC(C)=O`, the Potency is reported as “inactive”.
With `NNc1nnc(Cc2ccncc2)c2ccccc12` the Potency was 5.1 µM (active).
With `O=[N+]([O-])c1ccc(Oc2ccc(N=C=S)cc2)cc1` the Potency was “inactive”.
`CCCC1([C@H](O)C/C=C/[C@H]2[C@H](O)CC(=O)[C@@H]2CCCCCCC(=O)OC)CCC1` was tested, and the Potency was “inactive”.
`CCCCCC(O)/C=C/C=O` (stereo not given) was tested, and the Potency was “inactive”.
In the case of `C[C@H]1C[C@@H]2[C@H]([C@@H](O)C[C@@]3(C)[C@H]2CC[C@]3(O)C(=O)COC(=O)CCC(=O)O)[C@@]2(C)C=CC(=O)C=C12`, the Potency is reported as “inactive”.
In the case of `CCOC(=O)COc1ccc2c(C)c(CCN(CC)CC)c(=O)oc2c1`, the Potency is reported as “inactive”.
With `O=C(O)c1cccc(/C=C2/C[C@@H]3[C@@H](/C=C/[C@@H](O)C4CCCCC4)[C@H](O)C[C@@H]3O2)c1` the Potency was “inactive”.
`CN1CCN(C2=Nc3ccccc3Cc3ccccc32)CC1` was tested, and the Potency was “inactive”.
For `CN[C@H]1CC[C@@H](c2ccc(Cl)c(Cl)c2)c2ccccc21`, the Potency was “inactive”.
`COc1ccc(CNCC(O)COc2ccc3[nH]c(=O)ccc3c2)cc1OC` (stereo not given) was tested, and the Potency was “inactive”.
`CCN(CC)c1ccc(N=Nc2ccc(S(=O)(=O)N(C)C)cc2)c(S(=O)(=O)NCC[n+]2ccccc2)c1` was tested, and the Potency was “inactive”.
With `O=P(O)(O)OC(Cn1cncn1)(Cn1cncn1)c1ccc(F)cc1F` the Potency was “inactive”.
For `COc1cc2[nH]c(C)c(CCN3CCN(c4ccccc4)CC3)c2cc1OC`, the Potency was “inactive”.
In the case of `CN(C)Cc1ccccc1`, the Potency is reported as “inactive”.
`CCCCCCCCCCCCCCCC(=O)OCCC1CCN(CCCN2c3ccccc3Sc3ccc(S(=O)(=O)N(C)C)cc32)CC1` was tested, and the Potency was “inactive”.
In the case of `CN(C)CCOc1ccccc1Cc1ccccc1` (tested in a mixture with another compound), the Potency is reported as “inactive”.
For `COc1ccc(C(=O)Nc2ccccc2CCC2CCCCN2C)cc1` (stereo not given), the Potency was “inactive”.
With `O=P(O)(O)C(O)(Cc1cnc2ccccn12)P(=O)(O)O` the Potency was “inactive”.
`O=C(Cn1cnnn1)N[C@@H]1C(=O)N2C(C(=O)O)=C(CSc3nncs3)CS[C@H]12` was tested, and the Potency was “inactive”.
In the case of `NCCCC(=O)O`, the Potency is reported as “inactive”.
In the case of `Cn1nnnc1SCC1=C(C(=O)O)N2C(=O)[C@@H](NC(=O)[C@H](OC=O)c3ccccc3)[C@H]2SC1`, the Potency is reported as “inactive”.
`CCCCCCCCCCCCCCCCCC(=O)OCCO` was tested, and the Potency was “inactive”.
With `CC(=O)OC[C@H]1O[C@@H](O[C@H]2[C@H](O)[C@@H](OC(=O)c3ccccc3C(=O)O)[C@H](O)O[C@@H]2COC(C)=O)[C@H](O)[C@@H](OC(=O)c2ccccc2C(=O)O)[C@@H]1O` the Potency was “inactive”.
With `O=C1C(c2[nH]c3ccc(S(=O)(=O)O)cc3c2O)=Nc2ccc(S(=O)(=O)O)cc21` the Potency was “inactive”.
`CC1=C(C(=O)OCCN(Cc2ccccc2)c2ccccc2)C(c2cccc([N+](=O)[O-])c2)C(P2(=O)OCC(C)(C)CO2)=C(C)N1` (stereo not given) was tested, and the Potency was “inactive”.
`CCCC(CCC)C(N)=O` was tested, and the Potency was “inactive”.
With `CN(C(=O)CO)c1c(I)c(C(=O)NCC(O)CO)c(I)c(C(=O)NCC(O)CO)c1I` (stereo not given) the Potency was “inactive”.
For `CCCCC(=O)O`, the Potency was “inactive”.
For `CC1(S(=O)(=O)O)CC(=O)c2ccccc2C1=O` (stereo not given), the Potency was “inactive”.
In the case of `C=CCNC1=C2C[C@@H](C)C[C@H](OC)[C@H](O)[C@@H](C)/C=C(\C)[C@H](OC(N)=O)[C@@H](OC)/C=C\C=C(/C)C(=O)NC(=CC1=O)C2=O`, the Potency is reported as “inactive”.
`CCCCCCCCCC(=O)O` was tested, and the Potency was “inactive”.
For `CCOc1ccc(N=C(C)Nc2ccc(OCC)cc2)cc1`, the Potency was “inactive”.
In the case of `CCC(C)C(C(=O)OCC[N+](C)(CC)CC)c1ccccc1` (stereo not given), the Potency is reported as “inactive”.
